Assay results: PubChem BioAssay (NCATS)
Inconclusive results are not listed. Calls of active or inactive are those of the source. Calls come from the whole dose curve; as a rule, active = well fitted inhibition curve with a large enough effect; inconclusive = small, poorly fitted or top-dose-only effect; inactive = flat fitted curve, though single readings scatter.

Assays:
Assay in all cases: Cytotoxic Profiling of Annotated Libraries Using Quantitative High-Throughput Screening (AID 1296008); note: nearly all actives have a fitted effect of over 60% in size
Settings in all cases: Five cell lines viability, CellTiter-Glo ATP luminescence, 48-72 h; max response: active compounds read low
CRL-7250 = normal cell line; tested on: CRL-7250
In short: (§1)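 Cells exposed to compounds for 48 or 72 hr at 37 degrees Celsius. Viability read as ATP-coupled luminescence with CellTiter-Glo after 10 min at room temperature.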

HEK293 = tested on: HEK293
In short: as §1

HaCat = tested on: HaCat
In short: as §1

KB-3-1 = tested on: KB-3-1
In short: as §1

NIH3T3 = tested on: NIH3T3
In short: as §1

Measured: max response
% is set by controls: 0 for no effect and ±100 for the full control effect.

COc1cc(C2CC(=O)Nc3c2cc(Br)c2ccccc32)cc(OC)c1OC (stereo not given)
inactive: CRL-7250 | HEK293 1.49% | HaCat | KB-3-1 | NIH3T3

C=CC(C)(CC/C=C(\C)C(=O)OC[C@H]1O[C@@H](OC(C)(C=C)CC/C=C(\C)C(=O)O[C@H]2[C@H](O)[C@@H](O)[C@H](OC(C)(C=C)CC/C=C(\C)C(=O)O)O[C@@H]2CO)[C@H](O)[C@@H](O)[C@@H]1O)O[C@@H]1O[C@H](CO)[C@@H](O)[C@H](O)[C@H]1O (stereo not given in full)
inactive: CRL-7250 -2.1% | HEK293 -7.01% | HaCat | KB-3-1 3.96% | NIH3T3 -1.72%

CC1(C)C2CCC1(C)C(OC(=O)C(O)(CC(=O)O)CC(=O)O)C2 (stereo not given)
inactive: CRL-7250 | HEK293 -0.502% | HaCat | KB-3-1 | NIH3T3 3.45%

CC(C)c1ccc2c(c1)C(O)CC1C(C)(CO)CCCC21C (stereo not given)
inactive: CRL-7250 -14% | HEK293 -7.86% | HaCat | KB-3-1 9.46% | NIH3T3 -1.6%
